# Shown are actives, neighbours in structure and some others; about 9.1% of the full set was active somewhere.
# Htt clearance = mutant huntingtin protein clearance; HeLa Exon1htt(103Q)mCFP, aggregate imaging; zero = plate's median compound well; inhibition, % at 1.5 µM; 47,000 tested, 0.42% active; AID 853;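 active = inhibition of aggregate fluorescence above about 70%, also judged a hit by eye on the cell image, limit read from the data, passing the limit was not always enough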;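 also: cells exposed to compound for three days before fixation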
# D1 mod = allosteric modulators of human D1 dopamine receptor | P21728 | HEK293 D1, CRE-luciferase, dopamine EC30 potentiation; actives deviate in either direction | B-score at 10 µM | 58,000 tested, 5.9% active;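 active = luminescence count or its row- and column-corrected plate score outside the 99.7% band of the plate's sample wells, on either side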
# Target sequence (P21728 whole entry, looked up): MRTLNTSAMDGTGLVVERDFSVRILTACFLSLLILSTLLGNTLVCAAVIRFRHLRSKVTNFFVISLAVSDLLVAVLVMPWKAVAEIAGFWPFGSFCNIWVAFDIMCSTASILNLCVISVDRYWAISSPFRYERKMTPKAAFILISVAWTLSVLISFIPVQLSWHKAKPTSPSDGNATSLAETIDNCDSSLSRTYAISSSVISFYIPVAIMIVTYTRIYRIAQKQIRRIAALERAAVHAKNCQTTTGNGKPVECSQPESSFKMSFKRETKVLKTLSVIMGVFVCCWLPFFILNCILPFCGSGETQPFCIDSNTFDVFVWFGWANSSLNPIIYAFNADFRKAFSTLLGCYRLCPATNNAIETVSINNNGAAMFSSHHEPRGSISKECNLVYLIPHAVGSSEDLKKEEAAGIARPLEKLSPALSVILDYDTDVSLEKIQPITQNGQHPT
# M1 agonist = agonists of M1 muscarinic receptor | AID 626 | B-score at 10 µM | 64,000 tested, 3% active | CHO-M1 cells, Fluo-4 calcium fluorescence, agonist mode; stronger effect = higher value;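 active = fluorescence rise, raw or as B-score row- and column-corrected plate score, outside the 99.7% band of its plate's samples, either direction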
# M1 antag = blocks the rat M1 muscarinic receptor response to acetylcholine | CHO-M1 cells, Fluo-4 calcium, ACh EC80 antagonist mode; stronger effect = lower value | B-score at 10 µM | 64,000 tested, 3.4% active;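 active = calcium fluorescence response, raw or row-and-column corrected B-score, differing from the plate sample mean either way at a set confidence level, mostly lower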
# D1 mod confirm = D1 receptor (human) allosteric modulation, confirmed. 2,200 tested, 88% active. AID 642. HEK293 D1 CRE-luciferase, dopamine EC30 potentiation; stronger effect = higher value. shares compounds with D1 mod. luminescence at 10 µM;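 active = luminescence in either of two replicates above the same-plate mean plus 3 SD of the low-dose dopamine control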
# D1 ag no DA = activates D1 CRE-luciferase signal without dopamine present. AID 646. 1,900 tested, 0.8% active. HEK293 D1 CRE-luciferase, luminescence, no dopamine; stronger effect = higher value. luminescence at 10 µM. shares compounds with D1 mod; in the data active = luminescence above about 3900
# Isoprot counter = isoproterenol response counter-screen activity for D1 modulators; shares compounds with D1 mod; HEK293 D1 CRE-luciferase, isoproterenol EC30 counter-screen; stronger effect = higher value; luminescence at 10 µM; 2,200 tested, 63% active; AID 647;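 active = luminescence in either replicate above plate mean of wells with a partly effective reference agonist dose plus 3 SD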;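 also: isoproterenol raises cAMP through native beta-adrenoceptor Gs so signal bypasses D1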
# * = called active by the depositor; ? = inconclusive; / = no result given.
SMILES,Htt clearance,D1 mod,M1 agonist,M1 antag,D1 mod confirm,D1 ag no DA,Isoprot counter
N#CCSc1nc(N)c(C#N)c(C2CCCCC2)c1C#N,9.1,8.99*,-1.2,0.755,13172*,/,5892*
COCCNC(=O)c1cc(-c2ccc(Cl)c(Cl)c2)on1,/,0.592,-0.533,1.06,/,/,/
C=CCn1c(SCc2ccc(F)cc2)nc2c1c(=O)[nH]c(=O)n2C,-53.5,3.21,-0.396,-0.626,/,/,/
CCOc1c(Br)cc(C2NS(=O)(=O)N=C3CCCCCN32)cc1OC (configuration not stated),/,1.08,0.14,-0.42,/,/,/
CCn1cc(C(=O)NCCCN(C)c2ccccc2)c(=O)c2cc(S(=O)(=O)N(C)C)ccc21,/,5.56*,0.0224,-0.168,8908*,1440,4204*
Cc1cnc(N)c2c(=O)oc3ccccc3c12,/,9.84*,0.00589,0.732,17776*,/,5024*
Fc1cccc(-n2c(-c3ccco3)nc3nc4ccccc4nc32)c1,-13.6,9.2*,-0.434,0.0866,16260*,1552,4728*
NC(=O)CSc1nnc(-c2cccs2)n1-c1ccccc1,1.1,/,/,/,/,/,/
Cc1cccc(N2CCN(C(=O)COc3cc(=O)n(C)c4ccccc34)CC2C)c1 (configuration not stated),/,0.233,0.027,-0.236,/,/,/
CCN(CC)CCOC(=O)c1cccc(Cl)c1,9.9,-0.0238,-0.121,-0.98,/,/,/
C=CCn1c(N)c(C(=O)OC(C)CC)c2nc3ccccc3nc21 (configuration not stated),-35.4,7.5*,0.566,0.386,14864*,1544,3132*
COc1cc(OC)cc(C(=O)NCCNC(=O)c2ccco2)c1,5.9,/,/,/,/,/,/
CC(C)c1[nH]nc2c1C(c1cccnc1)C(C#N)=C(N)O2 (configuration not stated),17.6,-0.529,-0.404,0.963,/,/,/
CCn1c(SCC(=O)Nc2sc(C)c(C)c2C#N)nnc1C(C)C,-11.2,4.46*,-0.423,-0.00569,5156,1684,3184
CC(=O)N(C(C)=O)C1=C(C#N)C2(CCCCC2)Cc2ccccc21,-27.1,/,/,/,/,/,/
COC(=O)c1ccc(C(C(=O)NCc2ccccc2)N(Cc2ccco2)C(=O)c2cnccn2)cc1 (configuration not stated),/,-0.231,0.809,-0.0277,/,/,/
CN(C)c1nc(N)nc(CSc2n[nH]c(-c3ccccc3)n2)n1,16.4,7.84*,0.664,0.0317,9244*,1568,3340*
O=C(CSc1nnc(COc2ccc(F)cc2)o1)N1c2ccccc2CCc2ccccc21,/,4.01*,1.39,-0.731,13460*,1676,2648
O=C1N(CC(=O)N2CCc3ccccc32)CCN1Cc1ccccc1Cl,/,-0.194,0.73,1.01,/,/,/
COc1cc2[nH]c(=S)n(C3CCCC3)c(=O)c2cc1OC,/,2.86*,0.461,-1.25,13356*,1768,2820
CCOc1ccc(C(=O)OCn2nnc3ccccc3c2=O)cc1OC,/,15.7*,0.845,1.65,23528*,1684,4812*
COc1ccc(OC)c(Nc2cc(-c3ccccc3)nc(N)n2)c1,/,-2.11,-0.0276,0.212,/,/,/
O=C(C1COc2ccccc2O1)N1CCOCC1 (configuration not stated),/,-1.3,-0.525,0.55,/,/,/
O=C(CC1SC(=NC2CCCCC2)NC1=O)Nc1ccccc1 (configuration not stated),-23.7,2.59*,-0.541,0.712,6104*,1644,3148
Cn1nnnc1SCC(=O)Nc1nc(-c2ccccc2)c(-c2ccccc2)o1,-8.5,3.75*,0.0862,0.656,9488*,1600,2400
SMILES,Htt clearance,D1 mod,M1 agonist,M1 antag,D1 mod confirm,D1 ag no DA,Isoprot counter
O=c1c2ccccc2nc2n1C(CSc1ccc(Br)cc1)CN2 (configuration not stated),32.6,/,/,/,/,/,/
COC(=O)c1cc(NC(=O)CSc2nc(C)cc(=O)[nH]2)cc(C(=O)OC)c1,-13.9,2.86*,-0.0122,-0.283,6652*,1452,2420
O=C1CC(c2ccccc2)C(C(=O)O)N1 (configuration not stated),-16.8,14.9*,0.656,-0.147,4528,/,2596
O=c1cnn(-c2ccccc2)c(-c2ccccc2)c1,-25.5,/,0.25,-0.0614,/,/,/
C=CCn1c(NCCO)nc2sc3c(c2c1=O)CCC3,/,10.8*,-0.0189,-0.0861,6332,1628,2524
CCC1(CC)Cc2ccccc2-c2nc(CN3CCOCC3)[nH]c(=O)c21,-8.4,18.3*,0.432,-0.101,22860*,1804,4796*
O=C(c1cccnc1)N1CCN(C(=O)c2cccs2)CC1,?,/,1.93,0.092,/,/,/

# Screens as filed in PubChem.
